Compounds with a hit are over-represented: about 1.3% of the library has one in this group of screens.
SSB-PriA inh = K. pneumoniae PriA-SSBct interaction inhibition | AlphaScreen SSBct-PriA binding, biotinylated peptide | inhibition, % at 33 µM | 430,000 compounds, 0.6% hits; in the data active means inhibition mostly above about 37%, no sharp cut-off; inactive means mostly below about 20%;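 further: plate controls were negative control peptide for no effect and reference peptide for full effect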
VHR inh abs = inhibitors of human VHR1 phosphatase (DUSP3) | AID 1654 | recombinant VHR phosphatase, pNPP absorbance | 290,000 compounds, 0.52% hits | inhibition, % at 13.3 µM | P51452; in the data active means inhibition above about 50%
CCHF vOTU inh-1 = blocks the CCHF virus ovarian tumor domain protease | inhibition, % at 11.5 µM | CCHFV vOTU protease, Pep-AMC fluorescence | AID 651958 | 370,000 compounds, 0.55% hits; further: 0% = vehicle wells with enzyme and 100% = no enzyme wells
Vc quorum ag-1 = inducers of Vibrio cholerae quorum light production without autoinducers; V. cholerae BH1578 lux reporter, luminescence, 6 h; activation, % at 18.7 µM; 350,000 compounds, 0.16% hits; in the data active means activation mostly above about 9.7%, no sharp cut-off
3CLpro inhibitor = SARS-CoV 3CLpro protease inhibition. P0C6X7. 290,000 compounds, 0.14% hits. inhibition, % at 6 µM. recombinant SARS-CoV 3CLpro, quenched FRET peptide cleavage; in the data active means inhibition above about 12%
TcdB GH inh = inhibitors of Clostridioides difficile toxin B glycohydrolase; P18177; TcdB glycohydrolase enzymatic assay, plate reader; inhibition, % at 9.99 µM; 350,000 compounds, 0.24% hits; AID 652162; in the data active means inhibition above about 10%
Vc quorum ag-2 = induces V. cholerae light production without autoinducers; AID 602243; shares compounds with Vc quorum ag-1; V. cholerae BH1578 lux reporter, luminescence, 6 h; activation, % at 50 µM; 620 tested, under 10 active; call rule not given here
HeLa tox = HeLa cell viability loss at 24 h; shares compounds with Vc quorum ag-1; CellTiter-Glo ATP luminescence; 25 tested, under 10 active; activity change, negative = cytotoxicity, % at 35 µM;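 active means signal drop with fitted half-maximal concentration at or below twice the highest valid dose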
CCHF vOTU inh-2 = CCHFV vOTU protease inhibition, confirmation | Recombinant CCHFV vOTU, Pep-AMC fluorescence | 1,900 compounds, 17% hits | AID 686976 | shares compounds with CCHF vOTU inh-1 | inhibition, % at 11.5 µM
Numbers without * were called inactive; i = inactive; x = no result given; + = active, no number. Unless noted, no stated cut-off is given here; in the data, active means inhibition above about 30%; inactive means the rest.

SMILES	SSB-PriA inh	VHR inh abs	CCHF vOTU inh-1	Vc quorum ag-1	3CLpro inhibitor	TcdB GH inh	Vc quorum ag-2	others
Cc1ccc(S(=O)(=O)N(C)c2ccc(OCC(=O)N3CCCCC3)cc2)cc1	-1.9	0.3	3.2	12.5	1.2	0.6	1.6
O=C(NCC(F)(F)F)Nc1ncccn1	-22.9	27.9	0.6	15.4*	1.1	x	2.5
O=C(NCc1ccc(F)cc1)C1CCCN1C(=O)Nc1ccc(F)cc1 (stereo unspecified)	-6.2	4.1	-7.4	0.8	-0.7	1.2	x
CC(=O)N1CCN(C(=O)COc2ccc(Br)cc2)CC1	0.6	-4.9	8.0	16.7*	-0.3	x	-0.1
Cc1[nH]c2ccccc2c1/C=N/NC(=O)c1ccccc1	x	-12.9	8.0	i	-3.1	1.4	x
COc1c(C)cccc1C(=O)NC(=S)Nc1ccccc1N1CCCC1	16.1	14.0	50.5*	-0.3	3.1	-0.7	x	CCHF vOTU inh-2=23.4
Cc1ccc(C)c(-n2c(Cc3cccs3)n[nH]c2=S)c1	3.4	0.2	6.4	13.3	-1.8	-0.9	-0.2
CCc1ccc2oc(-c3ccc(OC)cc3)cc(=Nc3cccc(C(=O)O)c3)c2c1	-6.4	-2.0	-179.1	-0.3	3.6	-0.6	x
CN(C)C(=O)CCSc1nnc(-c2ccco2)o1	-5.3	14.4	-2.0	101.4*	-3.6	0.8	882.7
CCCCNC1=CC(=O)C(=O)c2ccccc21	-12.5	8.5	34.7*	-1.1	3.6	0.2	x	CCHF vOTU inh-2=67.7*
CCc1ccc(OCC(=O)NC(NC(=S)Nc2ccccc2C)C(Cl)(Cl)Cl)cc1 (stereo unspecified)	7.5	18.1	29.8*	-0.6	1.0	0.7	x	CCHF vOTU inh-2=-23.8
COc1cc2c(c(OC)c1OC)C(c1ccc(C)cc1)CC(=O)O2 (stereo unspecified)	-0.6	x	0.7	18.3	x	1.5	0.8
O=C(CN1C(=O)/C(=C/c2cccc(Cl)c2)SC1=S)Nc1ccc2oc(=O)ccc2c1	-9.0	x	x	x	x	x	x
c1cncc(-c2n[nH]c(-c3cnccn3)n2)c1	-6.0	x	x	x	x	x	x
CCc1nnc(NC(=O)CSc2ncc(-c3ccccc3)[nH]2)s1	-12.0	30.9	x	-0.4	0.9	-0.3	x
O=C(Nc1cc(C(F)(F)F)ccc1F)C1Cc2c(-c3ccccc3Oc3ccccc3)ccnc2O1 (stereo unspecified)	x	x	36.1*	-0.8	x	0.6	x	CCHF vOTU inh-2=-1.7
Cc1nc2c(ccc3nc(NC(=O)CCCS(=O)(=O)c4ccc(F)cc4)sc32)s1	-1.0	x	x	x	x	x	x
CCOc1ccc(CNc2nnnn2C)cc1	-8.6	27.2	-12.5	+	1.3	0.7	i
OC(c1ccc(Cl)c(Cl)c1)c1ncc(-c2ccc(Cl)cc2)[nH]1 (stereo unspecified)	x	x	7.4	0.3	x	0.2	x
O=C(Nc1ccc(S(=O)(=O)Nc2nccs2)cc1)c1ccccc1Oc1ccccc1	-5.0	x	x	x	x	x	x
CN(C)CCN(C(=O)Cc1ccc(Cl)s1)c1nc2c(F)cccc2s1	-8.0	x	x	x	x	x	x
Cc1[nH]n(-c2ccccc2)c(=O)c1C=NN1C(=O)c2ccc3c4c(ccc(c24)C1=O)CC3	-0.8	x	x	x	x	x	x
COc1ccc(-c2nnn(CC(=O)c3ccc4c(c3)OCCO4)n2)cc1OC	-3.5	-0.1	1.9	5.6*	3.7	x	0.2
COc1ccc(NC(=O)NCCCn2nc(-c3ccc(F)cc3)ccc2=O)cc1OC	-3.0	x	x	x	x	x	x
Cc1ccc(C)c(N(C(=O)Cn2nnc(-c3cccs3)n2)C(C(=O)NC2CC2)c2ccc(C)o2)c1 (stereo unspecified)	-3.0	4.0	-9.7	828.6*	0.1	x	2.2
SMILES	SSB-PriA inh	VHR inh abs	CCHF vOTU inh-1	Vc quorum ag-1	3CLpro inhibitor	TcdB GH inh	Vc quorum ag-2	others
CCN(CC)S(=O)(=O)c1cccc(C(=O)OCC(=O)C23CC4CC(CC(C4)C2)C3)c1	-4.9	-5.8	-5.1	14.3	0.1	x	1.1
O=C(Cn1nnc2ccccc21)N1CC(S(=O)(=O)c2ccc(F)cc2)C1	-30.0	x	x	x	x	x	x
Cc1cc(=O)n2c(-c3cccc(NC(=O)c4ccc(Br)o4)c3)csc2n1	-12.0	x	x	x	x	x	x
COc1cccc(CNC(=O)COC(=O)CN(C)S(=O)(=O)c2ccc(NC(C)=O)cc2)c1	-6.8	6.2	-6.2	12.5	-0.1	0.6	0.0
O=C(c1cc(=O)[nH]c2ccccc12)N1CCN(c2ccc([N+](=O)[O-])cc2)CC1	-6.0	-26.1	16.4	-0.4	10.2	0.0	x
CN(CCO)CC1COCCN1C(=O)COc1ccc(F)cc1 (stereo unspecified)	-8.0	x	x	x	x	x	x
O=c1c2cc(N3CCOCC3)ccc2[nH]c(=S)n1CC1CCCO1 (stereo unspecified)	-5.3	-2.0	1.0	12.5	-0.4	x	-0.1
COc1ccc2nc(OC3CCN(C(=O)c4ccc(Br)s4)CC3)sc2c1	-5.0	x	x	x	x	x	x
CSc1ccc(NC(=O)COc2ccc(F)cc2)cc1	-5.0	x	x	x	x	x	x
c1ccc(-c2ccccn2)nc1	7.2	-22.3	0.1	i	-0.2	0.5	x
COc1ccc(N2CCN(C(=O)COc3ccc4ccccc4c3)CC2)cc1	2.9	2.9	6.2	12.5	-2.8	x	-0.1
COc1ccc(C(=O)NC(Cc2ccccc2)c2ccc3c(c2)OCCCO3)cc1 (stereo unspecified)	-18.6	2.0	-2.3	-0.3	11.6	1.3	x
CCOc1cccc(CNc2ccc(O)cc2)c1OCc1ccccc1Cl	32.6	-16.0	44.0*	-0.2	0.7	x	x	CCHF vOTU inh-2=2.9
COc1ccc2nc(-c3ccc(OC)c(NS(=O)(=O)c4ccc(F)c(C)c4)c3)cn2n1	1.0	x	x	x	x	x	x
COc1ccc(-c2cc(=O)[nH]c(SCc3nc(-c4cccc(OC)c4OC)oc3C)n2)cc1	-22.0	x	x	x	x	x	x
Cc1ccc(-n2ncc3c(=O)[nH]c(SCC(=O)Nc4nc5ccccc5s4)nc32)cc1	-6.0	x	x	x	x	x	x
COc1ccc(CNC(=O)NCCCn2ccc3cccnc32)cc1	4.0	x	x	x	x	x	x
O=C(NCCC(=O)N1CCN(c2ccccc2F)CC1)c1ccco1	-16.4	x	-0.5	i	x	1.8	x
COc1ccc(C2CCN(C(=O)c3cnc4ccccc4n3)C2)cc1 (stereo unspecified)	-7.0	x	x	x	x	x	x
COc1ccc(OC)c(NC(=O)Nc2cccc(Cn3cccn3)c2)c1	5.3	2.4	-2.3	12.5	0.4	x	0.2
COCCCn1c(=S)[nH]c2ccc(N3CCOCC3)cc2c1=O	-13.6	21.6	-12.3	12.5	x	x	0.1
COc1ccc(S(=O)(=O)N2CCOCC2)cc1NC(=O)CSc1nnc(C2CC2)n1C1CC1	-16.6	x	-0.5	40.6*	x	1.4	0.9
Cc1nc2scc(-c3cccc(NC(=O)C(C)Oc4cccc(F)c4)c3)n2c(=O)c1C (stereo unspecified)	-10.0	x	x	x	x	x	x
O=C(Nc1nnc(-c2ccc(Br)cc2)o1)c1cccc(N2C(=O)CCC2=O)c1	-9.1	x	-0.2	14.3	x	0.6	0.3
C=CC[C@@H](Cc1ccc(F)cc1)C(=O)OC[C@H]1CCCN1C(=O)[C@@H](CC=C)CC(=O)N(CCO)Cc1ccccc1	5.3	x	31.0*	i	x	1.2	x	CCHF vOTU inh-2=5.1

From PubChem BioAssay
